From PubChem BioAssay
A selection: hits, their analogues and other compounds. The true share with any hit is near 3%.
PPC-1+TRAIL kill: compounds killing PPC-1 cancer cells with TRAIL present, primary screen, TRAIL potentiator project, ATPLite luminescence, uHTS; PPC-1 cells + TRAIL, ATPLite viability luminescence; AID 1443, 2008; actives 0.41% (n = 220,000); cell killing (% activity), % at 4 µM or 5 µM;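 active means cell killing above 50% in the first pass at 4 µM, then a duplicate retest at 5 µM averaging 50% or more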;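 further: plate controls were cells with TRAIL plus DMSO for no effect and medium-only wells lacking cells for full effect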
SENP8 block-1: human SENP8 protease inhibitors, primary screen, biochemical, fluorescence, Nedd8 protein substrate, uHTS; recombinant SENP8; inhibition, % at 20 µM; AID 602440, 2012; Sentrin-specific protease 8 (Homo sapiens), Q96LD8; actives 0.64% (n = 360,000); in the data active means inhibition mostly above about 40%, no sharp cut-off; inactive means mostly below about 27%
Target sequence (Q96LD8 whole entry, looked up): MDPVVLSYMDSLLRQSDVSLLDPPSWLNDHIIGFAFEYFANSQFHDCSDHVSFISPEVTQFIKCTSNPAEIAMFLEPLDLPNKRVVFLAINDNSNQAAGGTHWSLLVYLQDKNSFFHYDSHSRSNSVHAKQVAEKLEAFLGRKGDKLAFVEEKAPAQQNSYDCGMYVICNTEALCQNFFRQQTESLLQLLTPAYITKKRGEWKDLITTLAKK
SENP6 block: SENP6 protease inhibitors, primary screen, biochemical, luminescence, uHTS | inhibition, % at 10 µM | Sentrin-specific protease 6 (Homo sapiens), Q9GZR1 | Recombinant SENP6 catalytic domain, aminoluciferin luminescence | AID 2599, 2010 | actives 1.8% (n = 330,000);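 active means inhibition above about 50% at the single tested dose, limit read from the data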;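 further: plate controls were DMSO wells with enzyme for no effect and DMSO wells lacking enzyme for full effect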
SENP8 block-2: SENP8 protease inhibitors, primary screen, biochemical, luminescence. Sentrin-specific protease 8 (Homo sapiens), Q96LD8. purified SENP8, Z-RLRGG-aminoluciferin cleavage. inhibition, % at 10 µM. actives 1.2% (n = 330,000); in the data active means inhibition above about 50%
SENP7 block: SENP7 protease inhibitors, primary screen, biochemical, luminescence, uHTS. actives 1.5% (n = 330,000). recombinant SENP7, Z-RLRGG-aminoluciferin luminescence, 40 min. inhibition, % at 5 µM;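 active means inhibition above about 50% at the single test dose, limit read from the data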;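 further: plate controls were DMSO with enzyme for no effect and no enzyme buffer wells for full effect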
C8 TRAIL sens: viability loss with TRAIL in NB7+C8 cells, primary screen, TRAIL sensitizer project, cell-based, ATPlite luminescence; inhibition (viability loss, TRAIL sensitization), % at 10 µM; actives 1% (n = 360,000);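 active means compounds causing at least 50% loss of cell viability in the single-dose screen, relative to plate controls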
SENP8 conf: SENP8 protease inhibitors, retest, confirmation, biochemical, luminescence, single concentration; Recombinant SENP8, Z-RLRGG-aminoluciferin luminescence, 60 min; inhibition, % at 12.5 µM; actives 40% (n = 6,200); shares compounds with SENP7 block;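 active means mean inhibition across replicates above about 50%, limit read from the data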
SENP6 confirm: SENP6 protease inhibitors, confirmation, biochemical, luminescence, single concentration; AID 488915, 2010; actives 58% (n = 6,200); recombinant SENP6, Z-RLRGG-aminoluciferin luminescence; inhibition, % at 12.5 µM; shares compounds with SENP7 block
SENP7 confirm: SENP7 protease inhibitors, retest, confirmation, biochemical, luminescence, single concentration; recombinant SENP7, Z-RLRGG-aminoluciferin luminescence, 40 min; actives 69% (n = 6,200); shares compounds with SENP7 block; inhibition, % at 12.5 µM
Casp3 SENP sel: caspase-3 protease inhibitors, confirmation, selectivity assay for SENP inhibitor project, biochemical, single concentration. shares compounds with SENP7 block. purified caspase-3, Z-DEVD-aminoluciferin luminescence, 60 min. inhibition, % at 12.5 µM. actives 60% (n = 6,200). AID 488918, 2010;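 active means mean inhibition above about 50%, limit read from the data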;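 further: plate controls were enzyme with DMSO for no effect and wells without caspase-3 for full effect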
Target sequence (P42574 28-227 limits assumed): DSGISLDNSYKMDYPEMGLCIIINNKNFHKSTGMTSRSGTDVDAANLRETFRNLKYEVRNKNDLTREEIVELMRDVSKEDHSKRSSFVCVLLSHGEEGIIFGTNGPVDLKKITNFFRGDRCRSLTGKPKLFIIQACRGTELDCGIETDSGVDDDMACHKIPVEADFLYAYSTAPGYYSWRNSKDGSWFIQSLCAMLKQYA
SENP luc ctr: luminescence interference (SENP counter-screen) | Pre-incubated SENP8/Z-RLRGG-aminoluciferin, luciferase luminescence interference | actives 39% (n = 6,200) | inhibition, % at 12.5 µM | shares compounds with SENP7 block | AID 488919;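 active means mean inhibition above about 50% when retested at one dose, limit read from the data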;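 further: plate controls were DMSO wells with completed reaction for no effect and substrate without enzyme for full effect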
* hit, by the source's call; i = inactive; x = no result shown.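 How the source made its calls, unless noted: active means mean inhibition above about 50% in the one-dose retest (limit read from the data); inactive means the rest.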

SMILES	PPC-1+TRAIL kill	SENP8 block-1	SENP6 block	SENP8 block-2	SENP7 block	C8 TRAIL sens	SENP8 conf	SENP6 confirm	SENP7 confirm	Casp3 SENP sel	SENP luc ctr
CC(Cc1ccccc1)N1C(=O)c2ccccc2C1=O (centres undefined)	x	12	5	14	1	15	x	x	x	x	x
COCCCn1c(N)c(C(=O)NCCC(C)C)c2nc3ccccc3nc21	5	-288	81*	77*	63*	1	-6	13	-1	4	-6
Cc1ccc2nc(-c3ccc(CN4CCC(n5c(=O)[nH]c6ccccc65)CC4)cc3)c(-c3ccccc3)nc2c1	x	-90	x	x	x	28	x	x	x	x	x
CCCOC(=O)c1c(N)n(Cc2cccs2)c2nc3ccccc3nc12	13	-284	5	-2	-2	-2	x	x	x	x	x
CC1C2Cc3ccc(O)cc3[C@]1(C)CCN2CCc1ccccc1 (some centres undefined)	x	1	-29	5	0	-6	x	x	x	x	x
C=CCCC1(C(C)C)C(=O)NC(=S)NC1=O	x	9	x	x	x	-14	x	x	x	x	x
CCCCn1c(N)c(C(=O)NCc2cccs2)c2nc3ccccc3nc21	24	-257	88*	93*	38	-4	10	18	17	2	2
CCCCNC(=O)c1c(N)n(Cc2ccc3c(c2)OCO3)c2nc3ccccc3nc12	18	-270	94*	89*	62*	20	-7	3	-2	5	3
CN1C2CNC(=O)CC1C1CCC2C1 (centres undefined)	x	3	x	x	x	-8	x	x	x	x	x
CCC(C)C12CN3CCN(CC(C)(C3)C1=O)C2 (centres undefined)	5	18	-4	-8	0	-16	x	x	x	x	x
Nc1cc(Cl)cc(C(=O)O)c1Cl	x	-2	-9	2	1	-2	x	x	x	x	x
Cc1cc(N=Nc2ccccc2C)ccc1N	x	55*	90*	76*	86*	25	81*	82*	96*	49	86*
Nc1c(C(=O)NCc2ccco2)c2nc3ccccc3nc2n1Cc1ccccc1	24	-395	16	11	14	5	x	x	x	x	x
COc1cc2c(cc1OC)-c1c(OC)c(OC)cc3c1C(C2)N(C)CC3 (centres undefined)	0	-136	82*	58*	55*	4	-2	73*	30	24	-3
CCCCCn1c(N)c(C(=O)NCCN2CCOCC2)c2nc3ccccc3nc21	12	-490	11	9	3	12	x	x	x	x	x
CSc1nc(Cl)c(Br)c(N2CC2)n1	x	21	x	x	x	1	x	x	x	x	x
CCN(CC)CCN/N=C(\C)c1c(O)[nH]c(=O)[nH]c1=O	2	6	13	-2	-2	-4	x	x	x	x	x
COc1cc2c(cc1OC)-c1c3c(cc4c1[C@@H](C2)N(C)CC4)OCO3	11	i	78*	32	46	31	10	38	8	4	-3
Nc1c(C(=O)NCCCc2ccccc2)c2nc3ccccc3nc2n1Cc1cccs1	46	-285	60*	46	35	1	-18	11	0	-5	-6
O=c1[nH]c(=S)[nH]c(O)c1N=Nc1ccc(SC(F)F)cc1	30	25	100*	91*	83*	18	81*	95*	89*	95*	62*
COc1ccc(C(C)=O)cc1CC(C(=O)c1ccccc1)N(C)C (centres undefined)	-9	8	15	-6	2	0	x	x	x	x	x
CN(C)C(=O)Oc1ccc(-c2cn3cc(Cl)ccc3n2)cc1	54*	-190	-1	91*	94*	76*	-24	93*	102*	97*	44
Nc1c(C(=O)NCc2ccco2)c2nc3ccccc3nc2n1Cc1ccc(F)cc1	12	-484	89*	75*	54*	-11	1	-4	-5	-3	-13
N/C(=N\[N+](=O)[O-])N/N=C/c1ccc(O)cc1	16	13	92*	67*	79*	0	78*	75*	91*	92*	81*
Cc1cc(OC(C)C(=O)N[C@H](C(=O)O)c2ccccc2)c2c3c(c(=O)oc2c1)CCC3 (some centres undefined)	x	-155	-9	1	3	-2	x	x	x	x	x
O=[N+]([O-])c1ccc2nc(N3CCNCC3)ccc2c1	x	x	-4	11	7	x	x	x	x	x	x
COc1cc(OC)c([C@H]2C=C(C)[C@H]3C[C@@H]2C3(C)C)c(OC)c1	x	37	5	9	0	1	x	x	x	x	x
Cc1nc(Cl)sc1C(=O)Nc1ccc2ccccc2c1	17	9	55*	20	29	4	36	32	75*	34	32
O=C(Nc1ccccc1)c1c(O)[nH]c(=S)[nH]c1=O	x	-3	63*	52*	61*	-12	62*	54*	88*	82*	60*
Cc1ccc2c(c1N)C(=O)c1ccccc1C2=O	x	29	65*	63*	62*	11	19	22	50*	25	18
